Laboratory results reported in PubChem BioAssay AID1030 (National Center for Advancing Translational Sciences (NCATS), 2008).
“And” between values parts separate entries of the source, which are not always exact repeats. Equal entries are not always repeated. The campaign covered roughly 220,000 compounds. About 16,000 (7.3%) were called active. Inconclusive results (about 25%) are left out. The sample holds actives, similar compounds and a random draw of the others, so the mix is not that of the screen. The call rests on the fitted dose curve; in most records, active means well fitted inhibition curve with a large enough effect (not every such curve was filed as active); inconclusive means small, poorly fitted or top-dose-only effect, or another doubt; inactive means no such curve, though single readings can be large or run the other way.

target: Aldehyde dehydrogenase 1A1 (Homo sapiens) (UniProt P00352); test: qHTS Assay for Inhibitors of Aldehyde Dehydrogenase 1 (ALDH1A1); details: Purified ALDH1A1, NADH fluorescence, propionaldehyde substrate; series mostly up to 75.3 µM
Potency means the concentration at half of the fitted maximal effect.

Chain of Aldehyde dehydrogenase 1A1 (Homo sapiens) (P00352 whole entry, looked up): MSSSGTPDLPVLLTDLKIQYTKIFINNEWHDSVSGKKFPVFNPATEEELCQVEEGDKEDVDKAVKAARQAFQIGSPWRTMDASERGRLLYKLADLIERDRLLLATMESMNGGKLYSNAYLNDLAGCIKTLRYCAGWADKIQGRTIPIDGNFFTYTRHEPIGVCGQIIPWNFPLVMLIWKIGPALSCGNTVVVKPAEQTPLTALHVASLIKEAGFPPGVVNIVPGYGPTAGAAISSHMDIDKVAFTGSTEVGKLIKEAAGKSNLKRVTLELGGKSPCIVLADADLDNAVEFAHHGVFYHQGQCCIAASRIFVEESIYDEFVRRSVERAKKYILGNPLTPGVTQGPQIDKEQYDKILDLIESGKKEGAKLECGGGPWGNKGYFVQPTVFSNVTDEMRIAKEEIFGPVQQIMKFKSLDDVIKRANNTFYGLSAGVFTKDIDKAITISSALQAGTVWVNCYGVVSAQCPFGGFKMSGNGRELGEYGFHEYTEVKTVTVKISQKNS

Potency, active:
CCOC(=O)CCC(=O)OCC(=O)NC(C)C1CC2CCC1C2 (stereo not drawn) 15.8 µM
C/C(=N/NC(=O)CSc1ccccn1)c1ccc([N+](=O)[O-])cc1 20 µM
Cc1ccc(Cl)cc1NC(=O)COC(=O)CC(C)(C)C 8.91 µM
Oc1cc2c(cc1O)CN(C(=S)NCCc1ccc(Cl)cc1)CCC2 15.8 µM and 20 µM
S=c1[nH]nc(Nc2ccccc2)s1 6.31 µM
Cc1cccc(C(=O)Nc2ccc3c(c2)C(=O)N(CC(C)C)C3=O)c1 2.82 µM
Oc1ccc(-c2onc3ccc(Cl)cc23)cc1 11.2 µM
O=C(N/N=C/c1cc2c(cc1Br)OCO2)C1COc2ccccc2O1 (stereo not drawn) 25.1 µM
O=[N+]([O-])c1cccc(/C([O-])=C(/C(=S)Nc2ccccc2F)[n+]2ccccc2)c1 22.4 µM
Cc1ccc(S(=O)(=O)N2CCC(C(=O)OCC(=O)N3CC(=O)Nc4ccccc43)CC2)cc1 12.6 µM
CCCCN1C(=O)/C(=C(/C#N)C(N)=O)c2ccccc21 7.08 µM
CCCCN1C(=O)c2ccc(C(=O)Nc3ccc(S(=O)(=O)N(C)C)cc3)cc2C1=O 1.78 µM
Cc1cc(C)nc(N(C#N)CC(=O)Nc2ccccc2)n1 15.8 µM
COc1ccccc1NC(=O)/C=C/C(N)=O 28.2 µM
Cc1occc1C(=O)N1CCCc2ccccc21 31.6 µM
O=C(Nc1ncc2c(n1)CC(c1ccco1)CC2=O)c1ccc(Cl)cc1 (stereo not drawn) 10 µM
CCOc1ccc(C(=O)N(Cc2ccc(N(C)C)cc2)C2CCS(=O)(=O)C2)cc1 (stereo not drawn) 12.6 µM
CC/C=C/C/C=C/C/C=C/CCCCCCCC(=O)OCC 1.12 µM
O=S(=O)(Nc1cc(S(=O)(=O)N2CCOCC2)ccc1N1CCCC1)c1cccs1 0.398 µM

Potency, inactive:
CC(C)(C)c1cc(NC(=O)NN2CCOCC2)nn1-c1c(Cl)cc(Cl)cc1Cl
O=C(O)C[C@@H]1NC(=O)[C@H](Cc2ccccc2)NC1=O
Cc1ccc(-c2cc(C(=O)N3CCc4ccccc4C3)no2)cc1
Fc1ccc(NC(=S)N2CCc3[nH]c4ccccc4c3C2)cc1
CCOc1cccc(/C(O)=C2/C(=O)C(=O)N(CCOC)C2c2ccncc2)c1 (stereo not drawn)
CN(NC(=O)C1CC(=O)N(c2ccccc2)C1)C1=NS(=O)(=O)c2ccccc21 (stereo not drawn)
CN=C1C=C/C(=N/N=c2\ccn(O)cc2C)C=C1C
COc1ccc(CC2(CO)CCN(Cc3cnn(C)c3)CC2)cc1
CCN(CC)C(=O)N(CC)Cc1ccccc1
Cc1ccc(C(=O)N/C(=C/c2cccs2)C(=O)N2CCCCC2)cc1
O=C(C1CCN(C2CCN(Cc3ccc4cc(F)ccc4n3)CC2)CC1)N1CCCC1
O=c1[nH]oc(O)c1-c1ncc(C(F)(F)F)cc1Cl
COc1ccc(CN2CCCC(C(=O)c3ccc(Cl)cc3)C2)cc1Cn1cncn1 (stereo not drawn)
CN(C)c1nccc(NCc2ccccc2)c1C#N
Cc1cccc(OC(=O)c2sc3ncn(C)c(=O)c3c2C)c1
CCOC(=O)C(C(=O)OCC)C(C#N)c1ccccc1 (stereo not drawn)
Cc1c(CCC(=O)O)c(=O)oc2cc3occ(-c4ccccc4)c3cc12
COC/C=C/C1=CC2=CC(=O)C(C)(OC(=O)CCC(=O)OC)C(=O)C2=CO1 (stereo not drawn)
COc1cc(/C=N\NC(=O)C2C(=O)NCC2c2ccccc2)cc(OC)c1O (stereo not drawn)
CC(=O)Nc1cccc(-c2cnc3ccccc3n2)c1
COC(=O)c1sccc1NN1C(=O)c2ccccc2C1=O
O=C(CNC(=O)c1cc(=O)[nH]c2ccccc12)Nc1ccc(F)c(F)c1
CCO[C@@H]1OC(C(=O)NCc2nc3ccccc3[nH]2)=C[C@H](C2CCCCC2)[C@H]1CCCO
Cc1cc(/C=C2/SC(=O)N(CC(=O)N3CCCC3)C2=O)ccc1N1CCOCC1
CCCCCCSc1nsc(N)n1
COc1ccc(NC(=S)Nc2ccccc2Cl)cn1
Cc1ccc(OCC(=O)NNC(=S)NCc2ccccc2)cc1
CCOc1cc(C2C(C(=O)OC(C)C)=C(C)NC3=C2C(=O)CCC3)cc([N+](=O)[O-])c1O (stereo not drawn)
Cc1ccc(C(=O)N2CCN(C(=O)N3CCOCC3)CC2)cc1
COc1ccccc1CNC(=O)CNC(=O)c1cn(-c2ccccc2OC)c(=O)c2ccccc12
O=[N+]([O-])c1cccc(-c2nnc3c4ccccc4c4ccccc4n23)c1
CC(=O)N/N=C/c1cc2c(cc1[N+](=O)[O-])OCO2
O=C(Nc1ccccc1C(=O)N1CCOCC1)c1ccc(CSc2ccccc2)cc1
Cc1ccc(NC(=O)C2(N3CCC3=O)CCCCC2)cc1
O=C(CSc1nnc(-c2cccnc2)n1Cc1ccco1)c1ccc(Cl)cc1
COc1ccccc1C(=O)NNC(=O)c1ccc(NC(=O)c2ccccc2)cc1
COCCC(=O)Nc1ccc2c(c1)CN(C(=O)CCOC)CC2
CC(C)(C)NCC(O)COc1cccc2[nH]c(=O)[nH]c12 (stereo not drawn)
O=C(NCc1ccc2c(c1)OCO2)c1ccc(Cl)s1
CCC(C(=O)NCc1ccc(OC)cc1)n1nc(C)n2c(cc3occc32)c1=O (stereo not drawn)
CS(=O)(=O)N(CC(=O)NC1CCCC1)Cc1ccc(F)cc1
Cc1ccc(C)c(-n2ccnc2SCC(N)=O)c1
Cn1nnc(NC(=O)CSc2ncn[nH]2)n1
COc1ccc(C(=O)Nc2ccc3nc(N4CCCCC4)cc(C)c3c2)cc1OC
O=C(CCc1ccccc1)Nc1ncc([N+](=O)[O-])s1
COc1ccc(C(=O)C2CCCN(C(=O)c3cc4nc(C)cc(C)n4n3)C2)cc1F (stereo not drawn)
CCN(C(=O)Cc1nc(N)n[nH]1)C1(C(=O)Nc2ccccc2)CCCCC1
O=C(c1ccc(C(F)(F)F)cc1)C1CCCN(C(=O)c2csnn2)C1 (stereo not drawn)
O=C1CCC[C@@H]2CC(N3CCCCC3)C[C@@H]3CCN1[C@H]23 (stereo partly drawn)
CCc1ccc2c(c1)cc(CN(C(=S)Nc1ccccc1Cl)C1CC1)c1nnnn12
COc1ccc(CNc2c(CO)cnc3c2cnn3C)cc1
C/C(=N\NC(=O)c1cccnc1)c1ccc(-c2ccccc2)cc1
S=C(Nc1ccc2c(c1)OCO2)N1CCCC1
COCCn1c(Cc2cccn2C)nnc1SCC(=O)Nc1nccs1
CC1CCCN(CCOCCOc2ccccc2-c2ccccc2)C1 (stereo not drawn)
O=C(Nc1cccc(C(=O)N2CCCC2)c1)c1ccccc1
CCOCCCNC(=O)C(=O)NCCCOCC
O=Cc1cn(Cc2ccccc2)nc1-c1cccnc1
CCN(C(=O)CN1CCN(Cc2ccccc2)CC1)c1c(N)n(Cc2ccccc2)c(=O)[nH]c1=O
Cc1cccc(CNc2cc(-c3ccccc3Cl)ncn2)c1
CCOC(=O)C1=C(CC)Nc2ccccc2N=C1N
CC(C)(C)C(=O)CSc1nc2ccccc2o1
CCCC(=O)N1CCc2[nH]c3ccccc3c2C1
CC(C)CCN1CCN(Cc2cn[nH]c2C2CCCCC2)CC1CCO (stereo not drawn)
Oc1c(C(c2ccccn2)N2CCOCC2)ccc2cccnc12 (stereo not drawn)
O=C(O)C1C2C=CC(C2)C1C(=O)N1CCN(CCO)CC1 (stereo not drawn)
CC1Cc2ccccc2N1C(=O)CSc1nnc(-c2ccc(S(=O)(=O)N3CCCCC3)cc2)o1 (stereo not drawn)
OCCC1CN(Cc2cccn2-c2nccs2)CCN1CCc1ccccc1 (stereo not drawn)
CCOc1ccc(-c2nnn(CC(=O)N3CCN(c4ccc(OC)cc4)CC3)n2)cc1OCC
COc1cccc(N(Cc2nnc3n2CCCCC3)C(=O)Nc2ccccc2F)c1
COc1ccc(-n2nnnc2SCC(=O)Nc2ccccc2)cc1
CCOC(=O)C1(CCOC)CCN(Cc2ccc(C(=O)OC)cc2)CC1
Cc1nnc(SCCCCSc2nnc(C)c(=O)[nH]2)[nH]c1=O
Nc1cc(=O)nc(SCc2ccccc2)n1Cc1ccco1
CCOC(=O)C1=C(C)Nc2sc(C(=O)c3ccc(Br)cc3)c(N)c2C1c1ccc(C(=O)OC)cc1 (stereo not drawn)
Cc1ccc(NC(=O)c2ccc(Oc3ncccn3)cc2)cc1
O=C(O)CCC(=O)N(Cc1cccs1)Cc1cccs1
CCOC(=O)CSc1nnc(CNc2nc(-c3ccccc3)cs2)n1C
CCc1ccc(NC(=O)c2ccc(Cn3cc([N+](=O)[O-])cn3)cc2)cc1
Cn1c(-c2ccc(F)cc2)cnc1SCC(=O)NNC(=O)Cc1ccccc1
CCOC(=O)c1sc(-c2cccc([N+](=O)[O-])c2)cc1N
O=C1N/C(=C/c2cccs2)C(=O)N1Cc1ccc(F)cc1
O=C(O)c1ccc(NS(=O)(=O)c2ccc3c(c2)C(=O)c2cc(S(=O)(=O)Nc4ccc(C(=O)O)cc4)ccc2-3)cc1
COC(=O)c1cc(NC(=O)c2nn(C)c(=O)c3ccccc23)cc(C(=O)OC)c1
